# Tests used:
# Assay in all cases: pooled miR-30 sensor sort-seq; sequence = guide strand
# Settings in all cases: shRNA
# EPC2 = biological target: EPC2
# EPB41 = biological target: EPB41
# EPDR1 = biological target: EPDR1
# EPAS1 = biological target: EPAS1
# EPHX1 = biological target: EPHX1
# ESR2 = biological target: ESR2
# Note: reference of the scale not given here.
sequence,measurement,setting,value
TTTTTCTCTAAACACTTGCTGT,sensor-assay potency score (higher = more potent),EPC2,-0.823
TTGAACAATTCTGATATCCTAA,sensor-assay potency score (higher = more potent),EPB41,-0.113
ATAATTTCTTAGCTGCTCGGTA,sensor-assay potency score (higher = more potent),EPB41,-0.474
TTAAGTGCAATAATTCTCGTTT,sensor-assay potency score (higher = more potent),EPC2,0.497
TTTACTTGCTGTACGCTCGAAG,sensor-assay potency score (higher = more potent),EPB41,0.135
TATCTTGTTATGTCTTCTGTTA,sensor-assay potency score (higher = more potent),EPB41,-0.573
TTCTGGGTCGTAGTCTCCCAGT,sensor-assay potency score (higher = more potent),EPB41,-1.42
TCTAGCTGACTTTCTGTCCGAC,sensor-assay potency score (higher = more potent),EPDR1,-0.0561
TTGCATCTGAACTAACTGCTGC,sensor-assay potency score (higher = more potent),EPC2,0.128
TAGTATGGACAGTTGTGTGTGA,sensor-assay potency score (higher = more potent),EPAS1,-0.0372
TTTGTAGAAACAACCAGCCTGG,sensor-assay potency score (higher = more potent),EPB41,0.246
TTAATTTCCATCTTTCTGTTAA,sensor-assay potency score (higher = more potent),EPC2,-0.679
TTATGTCTTCTGTTAACTGTGC,sensor-assay potency score (higher = more potent),EPB41,-0.0684
TAAAACTTTACATTAAATGTAA,sensor-assay potency score (higher = more potent),EPB41,-0.313
TTCTTGAAGTGTTACAAGCTGA,sensor-assay potency score (higher = more potent),EPC2,-0.486
TTCATAAACTGTGTCATCCAAC,sensor-assay potency score (higher = more potent),EPB41,-0.828
TTTCAGGTACAAGTTGTCCATC,sensor-assay potency score (higher = more potent),EPAS1,-1.4
TGTTTGACAAGATTCCTCCTGC,sensor-assay potency score (higher = more potent),EPB41,0.721
TTAGGAGACAATAGTCTCCTGA,sensor-assay potency score (higher = more potent),EPDR1,-0.95
TTTGATCTCCTCTTGACTCTTG,sensor-assay potency score (higher = more potent),EPB41,0.604
TAGCTTGCCTGGTCTGAGCTTG,sensor-assay potency score (higher = more potent),EPB41,-0.0306
TAGAGCACTAGCTTGCCTGGTC,sensor-assay potency score (higher = more potent),EPB41,0.107
TTGTTGTAGACTTTCACCTGGC,sensor-assay potency score (higher = more potent),EPAS1,0.403
TTTACTTCTATTTTGGAGCACT,sensor-assay potency score (higher = more potent),EPB41,-0.574
TTGGTCACTGACATGTCTGGGT,sensor-assay potency score (higher = more potent),EPB41,-0.161
TTGACTCTTGTCTAAATCCTCC,sensor-assay potency score (higher = more potent),EPB41,-0.522
AAAACTCGTAGAAAGAGCCGGG,sensor-assay potency score (higher = more potent),EPHX1,0.199
TAAAAAAGGCCTTACATCCTTC,sensor-assay potency score (higher = more potent),ESR2,-0.442
TAGCTGGACAAATATAATCATT,sensor-assay potency score (higher = more potent),ESR2,-1.44
TTACATCCTTCACACGACCAGA,sensor-assay potency score (higher = more potent),ESR2,-0.608

# From the OligoGym collection
